# Data taken from PubChem BioAssay AID602475 (National Center for Advancing Translational Sciences (NCATS), 2012).
# Inconclusive results are not listed. Entries that show only a call come without a potency. Active and inactive are the calls of the source. Calls come from the whole dose curve; as a rule, active = well fitted inhibition curve with a large enough effect; inconclusive = small, poorly fitted or top-dose-only effect; inactive = no such curve, though single readings can be large or run the other way.
# Molecular target: Luciferin 4-monooxygenase (Photinus pyralis) (UniProt P08659)
# Test: FLuc inhibitory activity for the follow-up compounds in a biochemical assay with an in-house formulation of detection reagent
# Settings: purified FLuc, luminescence; series mostly up to 25.6 µM
# Source text: NCGC Assay Overview: Firefly (Photinus pyralis) luciferase is one of the most commonly used transcriptional reporters. It is considered one of the more dynamically responsive reporters - that is, responsive to changes in reporter transcription - as it requires no post-translational modifications and is enzymatically active directly after protein synthesis (Wood, 1998). With no endogenous expression in mammalian cells and without the requirement of external excitation, it offers very little background signal, thus generally providing excellent signal to background for most assays. Previous profiling work to determine the prevalence of compounds that affect FLuc enzymatic activity (PubChem AID 411) identified that ~3% of the MLSMR library (then at ~72K) inhibited FLuc (Auld et al., 2008). […] Of the compounds identified in this profile that inhibited FLuc, 151 compounds were selected for further analysis, in an effort to better understand their mode of inhibiting FLuc. The assay described here was to determine the activity of the compounds in a FLuc assay that used an in-house formulation of detection reagent.
# NCGC Assay Protocol Summary: Reagents: 300mM Tris-HCl, 300mM Trizma base, 300mM MgCl, 1% Triton-X100, 5mM DTT, 500uM Coenzyme A trilithium salt (Sigma #C3019),450uM ATP (Sigma #A7699), 1mM D-luciferin sodium salt monohydrate (Biosynth #L8240); 10nM P. pyralis luciferase (Sigma #L9506) Control compounds used were two known firefly luciferase inhibitors (3-(5-(3-chlorophenyl)-1,2,4-oxadiazol-3-yl)benzoic acid and 5-(2-fluorophenyl)-3-phenyl-1,2,4-oxadiazole), and DMSO. Assay Summary: Six microliters of buffer containing firefly luciferase (final concentrations: 50mM Tris acetate, 10nM P. pyralis luciferase) are dispensed into each well of a Greiner white, solid-bottom 1536-well format plate using a flying reagent dispenser (FRD). These assay plates were then treated with 23nL of compound or DMSO using a Kalypsys pin tool, which allows for delivery of a 12-point intraplate titration of each compound to the assay plate (quantitative HTS), with final compound concentrations ranging from approximately ~25uM to 0.1nM. Three microliters of 3X in-house detection reagent was then delivered by FRD to each well (final concentrations in assay: 300mM Tris-HCl, 300mM Trizma base, 300mM MgCl, 1% Triton-X100, 5mM DTT, 500uM Coenzyme A trilithium salt, 450uM ATP, 1mM D-luciferin sodium salt monohydrate). Luciferase activity was then measured using a ViewLux CCD imager (PerkinElmer), with an average exposure time of 2-30 seconds (2X binning, medium/high gain).
# Sequence of Luciferin 4-monooxygenase (Photinus pyralis) (P08659 whole entry, looked up): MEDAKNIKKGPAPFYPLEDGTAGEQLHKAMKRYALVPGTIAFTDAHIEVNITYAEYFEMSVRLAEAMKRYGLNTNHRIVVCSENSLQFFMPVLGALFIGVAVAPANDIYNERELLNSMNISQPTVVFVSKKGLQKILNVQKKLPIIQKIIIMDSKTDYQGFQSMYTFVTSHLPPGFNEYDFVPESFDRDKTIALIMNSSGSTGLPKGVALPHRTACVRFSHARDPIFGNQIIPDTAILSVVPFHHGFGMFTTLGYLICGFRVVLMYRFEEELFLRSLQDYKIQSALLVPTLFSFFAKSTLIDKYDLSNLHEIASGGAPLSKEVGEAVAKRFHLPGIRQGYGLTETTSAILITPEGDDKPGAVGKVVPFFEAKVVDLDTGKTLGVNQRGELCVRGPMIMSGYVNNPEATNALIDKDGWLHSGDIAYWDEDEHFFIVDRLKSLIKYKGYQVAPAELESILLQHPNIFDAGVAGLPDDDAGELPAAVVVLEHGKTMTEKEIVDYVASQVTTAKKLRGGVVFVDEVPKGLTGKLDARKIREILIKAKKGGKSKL
row,SMILES,Potency
1,CN(C)c1cccc(C(=O)Nc2ccc(-c3nc4ccccc4s3)cc2)c1,inactive
2,O=C(Nc1ccccc1-c1nc2ccccc2s1)c1cccnc1,inactive
3,Cc1ccc(S(=O)(=O)N2CCOCC2)cc1C(=O)Nc1ccccc1C(=O)O,inactive
4,CCOc1ccc2nc(NC(=O)Cc3cccs3)sc2c1,inactive
5,O=C(Nc1ccccc1C(=O)O)c1cccc(S(=O)(=O)N2CCCC2)c1,inactive
6,Cc1cccc(C(=O)Nc2ccc(-c3nc4ccccc4s3)cc2Cl)c1,inactive
7,COc1ccc2nc(NC(=O)c3cccc(S(=O)(=O)N4CCOCC4)c3)sc2c1,inactive
8,O=C(Nc1ccc(-c2nc3ccccc3s2)cc1)C1=COCCO1,2.46 µM (active)
9,CC(C)(C)NC(=O)c1ccccc1-c1nc2ccccc2s1,inactive
10,CN=c1scc(-c2ccccc2F)n1/N=C/c1ccc[nH]1,0.123 µM (active)
11,Cc1cccc(C(=O)Nc2ccccc2C(=O)Nc2ccc(C(=O)O)cc2)c1,inactive
12,O=C(COC(=O)c1ccccc1[N+](=O)[O-])c1ccc2c(c1)OCO2,0.0619 µM (active)
13,c1ccc2sc(-c3ccc4c(c3)OCO4)nc2c1,4.91 µM (active)
14,CCCC(=O)Nc1nc2ccc(OCC)cc2s1,inactive
15,CCOc1c(Cl)cc(C(=O)Nc2ccccc2C(=O)O)cc1Cl,inactive
16,Cc1c(NC(=O)c2cccs2)cccc1-c1nc2ccccc2s1,inactive
17,O=C(O)c1cccc(NC(=O)c2ccc(COc3ccc(Cl)cc3)cc2)c1,inactive
18,Cc1ccc(C(=O)Nc2ccc(C(=O)O)cc2)cc1S(=O)(=O)Nc1ccccc1,inactive
19,COc1ccc(-c2cccc(C(=O)Nc3cccc(C(=O)O)c3)c2)cc1,inactive
20,Nc1ccc2nc(-c3ccc(O)cc3)sc2c1,6.19 µM (active)

row,SMILES,Potency
1,CN(C)S(=O)(=O)c1ccc(C(=O)Nc2ccccc2C(=O)O)cc1,inactive
2,Nc1ccc(-c2nc3ccc(C(=O)O)cc3s2)cc1,5.51 µM (active)
3,Cc1ccc(NS(=O)(=O)c2ccc(Cl)c(C(=O)Nc3cccc(C(=O)O)c3)c2)cc1,inactive
4,Nc1cccc(-c2nc3ccc(N)cc3s2)c1,3.9 µM (active)
5,O=C(Nc1ccccc1C(=O)O)c1cccc(NC(=O)c2ccco2)c1,inactive
6,O=C(Nc1ccccc1C(=O)O)c1cccc(NC(=O)c2ccccc2Cl)c1,inactive
7,COc1ccc(C(=O)Nc2ccccc2C(=O)N/N=C/c2ccc(O)c(OC)c2)cc1,0.011 µM (active)
8,Cc1ccc(C(=O)O/N=C(\N)c2ccccn2)cc1,0.0619 µM (active)
9,Cc1ccccc1C(=O)Nc1cccc(C(=O)Nc2ccccc2C(=O)O)c1,inactive
10,Nc1ccccc1C(=O)Nc1cccc(C(=O)O)c1,inactive
11,Cc1ccc(C(=O)Nc2cccc(C(=O)O)c2)cc1,13.8 µM (active)
12,COc1ccc(CC(=O)Nc2cccc(C(=O)Nc3ccccc3C(=O)O)c2)cc1OC,inactive
13,O=C(O)c1ccc(NC(=O)c2cccc(C(=O)Nc3ccc(C(=O)O)cc3)c2)cc1,inactive
14,COc1ccc2nc(NC(=O)c3ccc(NS(=O)(=O)c4cccs4)cc3)sc2c1,inactive
15,Cn1c(N/N=C/c2cc3ccccc3nc2Cl)nc2ccccc21,inactive
16,Cc1ccc2nc(-c3ccc(N)cc3)sc2c1,4.91 µM (active)
17,Cc1ccc(S(=O)(=O)N2CCN(C(=O)c3ccccc3-c3nc4ccccc4s3)CC2)c(C)c1,inactive
18,O=C(O)c1cccc(NC(=O)c2ccccc2NC(=O)c2ccccc2F)c1,inactive
19,CCOc1ccc2nc(NC(=O)c3ccoc3C)sc2c1,4.91 µM (active)
20,COc1ccc(C(=O)Nc2nc3ccc(OC)cc3s2)cc1,inactive
